# Where “and” joins values, the source holds several entries; their conditions need not be identical. Identical values can stand only once. Calls of active or inactive are those of the source.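 The calls were made as follows, unless noted: active = thallium flux through the channel raised or lowered by more than 3 SD from vehicle-only wells, actives on both sides; inactive = the rest.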
# Key:
# [1] = test system: Hepatitis C virus NS3 helicase; experiment: HCV NS3 helicase inhibitors, primary screen, biochemical, fluorescence polarization, NIH Clinical Collection (AID 743270; call rule not given here); details: NS3 helicase binding to Cy5-dT15 DNA, stronger effect = higher value, concentration not given here
# [2] = biological target: Single-stranded DNA-binding protein (Escherichia coli (strain K12)) (UniProt P0AGE0); experiment: E. coli SSB displacement from DNA, counter-screen for HCV NS3 helicase inhibitor project, biochemical, fluorescence polarization, NIH Clinical Collection (AID 743271; in the data active = inhibition above about 28%); details: stronger effect = higher value, concentration not given here
# [3] = fluorescence interference in NS3h assay format, artefact control for HCV NS3 helicase inhibitor project, biochemical, NIH Clinical Collection (AID 743272; call rule not given here;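 also: HCV NS3 helicase with a Cy5 labelled single stranded DNA probe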); details: fluorescence interference counterscreen, stronger effect = lower value
# [4] = stimulators of nuclear beta-catenin in C2C12, primary screen, imaging, WNT3A-conditioned medium, mouse C2C12, NPC library (AID 1117326; in the data active = nuclear beta-catenin stimulation mostly above about 4.2%, no sharp cut-off; inactive = mostly below about 10%); details: stronger effect = higher value
# [5] = stimulators of insulin release from INS-1E, primary screen, cell-based, 5 mM glucose, NPC library (AID 1117329;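 active = compound raises insulin release from rat beta cells at 5 mM glucose, no numeric limit stated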); details: rat INS-1E insulin secretion, at 10 µM, stronger effect = higher value
# [6] = growth inhibition of GSK3B-pretreated HCT116 cells – cell-based, CellTiter-Glo, 0.2 to 20 µM (AID 1117336;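 active = compounds lowering colon cancer cell viability after pretreatment blocking the GSK3B kinase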); details: HCT116 viability after GSK3B inhibitor, at 20 µM, stronger effect = higher value
# [7] = inhibition of endothelial tube formation, primary screen, imaging, VEGF stimulated, CD31 staining, tube area, NPC library (AID 1117340;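 active = compound that reduces growth-factor-driven endothelial tube area in a mixed cell culture, no cutoff stated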); details: VEGF-stimulated ADSC/ECFC co-culture, at 10 µM, stronger effect = higher value
# [8] = glucagon-like peptide 1 release enhancers, primary assay, NCI-H716 cell line, NPC library (AID 1117341;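 active = compound raises GLP1 secretion from the human gut endocrine cells, with no numeric limit stated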); details: NCI-H716 cells, at 10 µM, stronger effect = higher value
# [9] = HCT116 colon cancer cell growth inhibition, primary screen, CellTiter-Glo luminescence, NPC library (AID 1117342;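 active = compounds that lower survival of HCT116 colon cancer cells in the luminescence readout, no numeric limit stated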); details: at 20 µM (top of the series)
# [10] = CellTiter-Glo luminescent readout of SW480 viability loss, NPC library primary (AID 1117343;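 active = compounds that lower viability of the colon cancer cells in the luminescence readout, with no numeric limit stated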); details: CellTiter-Glo luminescence; at 20 µM (top of the series)
# [11] = decreased DLD-1 cellular survival, CellTiter-Glo luminescent readout, NPC compound collection, primary HTS (AID 1117346;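 active = compounds that lower survival of DLD-1 colon cancer cells in the luminescence readout, no cutoff given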); details: DLD-1 viability, CellTiter-Glo luminescence; at 20 µM (top of the series)
# [12] = biological target: 6-phosphogluconate dehydrogenase, decarboxylating (Homo sapiens) (UniProt P52209); experiment: 6PGD enzyme inhibitors, primary screen, biochemical, human, recombinant enzyme, NADPH absorbance (AID 1159550;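 active = at least 20% inhibition of 6-phosphogluconate dehydrogenase activity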); details: recombinant 6PGD, NADPH absorbance 341 nm; at 10 µM; stronger effect = higher value
# Chain of 6-phosphogluconate dehydrogenase, decarboxylating (Homo sapiens) (P52209 whole entry, looked up): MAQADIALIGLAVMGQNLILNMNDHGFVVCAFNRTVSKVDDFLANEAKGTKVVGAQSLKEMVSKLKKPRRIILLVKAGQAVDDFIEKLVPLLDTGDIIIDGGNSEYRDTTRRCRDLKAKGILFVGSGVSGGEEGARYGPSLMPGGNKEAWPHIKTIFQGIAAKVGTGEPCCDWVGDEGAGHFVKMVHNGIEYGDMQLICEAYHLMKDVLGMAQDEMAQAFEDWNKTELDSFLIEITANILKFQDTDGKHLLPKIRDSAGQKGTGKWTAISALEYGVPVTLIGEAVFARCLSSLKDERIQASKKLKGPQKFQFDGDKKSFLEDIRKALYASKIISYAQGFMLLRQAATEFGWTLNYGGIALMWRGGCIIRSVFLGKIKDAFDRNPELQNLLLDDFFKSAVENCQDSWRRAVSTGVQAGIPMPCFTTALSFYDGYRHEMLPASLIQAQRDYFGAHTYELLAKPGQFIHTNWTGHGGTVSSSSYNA
# [13] = differential killing of epithelial or mesenchymal cells, primary screen, imaging, PC-3E GFP, TEM4-18 mCherry, co-culture (AID 1345086;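 active = compounds killing one labelled cell type while sparing the other, by normalised counts and ratio limits, not self-fluorescent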;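 as to all read-outs here: cells exposed to compound for 72 h before imaging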;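 as to red/green cell ratio (normalised): normalised mesenchymal count divided by normalised epithelial count so high means epithelial killing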); details: imaging cell counts, at 1 µM; for red/green cell ratio (normalised): actives lie on both sides, counts scaled to control wells, 1 = unselective
# [14] = survival rescue of mitochondrial mutant cells in low glucose, primary screen, MELAS cybrids, Rieske KO mouse fibroblasts, CellTiter-Glo (AID 1508586;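 active = mean z-score across replicates of 1.96 or higher in either the MELAS or the Rieske mutant cell line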;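 also: z relative to plate mean and SD of compound and empty wells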)
# [15] = biological target: NAD(+) hydrolase SARM1 (Homo sapiens) (UniProt Q6SZW1); experiment: SARM1 TIR NADase inhibitors, cell lysate, NAD-Glo luminescence (AID 1508614;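 active = compound whose remaining NAD level is above about 45 nM, limit read from the data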;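 also: higher remaining NAD means stronger inhibition of SARM1 NADase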); details: SAM-TIR HEK293T lysate NADase, at 1 µM, stronger effect = higher value
# Chain of NAD(+) hydrolase SARM1 (Homo sapiens) (Q6SZW1 whole entry, looked up, the tested form may be a part): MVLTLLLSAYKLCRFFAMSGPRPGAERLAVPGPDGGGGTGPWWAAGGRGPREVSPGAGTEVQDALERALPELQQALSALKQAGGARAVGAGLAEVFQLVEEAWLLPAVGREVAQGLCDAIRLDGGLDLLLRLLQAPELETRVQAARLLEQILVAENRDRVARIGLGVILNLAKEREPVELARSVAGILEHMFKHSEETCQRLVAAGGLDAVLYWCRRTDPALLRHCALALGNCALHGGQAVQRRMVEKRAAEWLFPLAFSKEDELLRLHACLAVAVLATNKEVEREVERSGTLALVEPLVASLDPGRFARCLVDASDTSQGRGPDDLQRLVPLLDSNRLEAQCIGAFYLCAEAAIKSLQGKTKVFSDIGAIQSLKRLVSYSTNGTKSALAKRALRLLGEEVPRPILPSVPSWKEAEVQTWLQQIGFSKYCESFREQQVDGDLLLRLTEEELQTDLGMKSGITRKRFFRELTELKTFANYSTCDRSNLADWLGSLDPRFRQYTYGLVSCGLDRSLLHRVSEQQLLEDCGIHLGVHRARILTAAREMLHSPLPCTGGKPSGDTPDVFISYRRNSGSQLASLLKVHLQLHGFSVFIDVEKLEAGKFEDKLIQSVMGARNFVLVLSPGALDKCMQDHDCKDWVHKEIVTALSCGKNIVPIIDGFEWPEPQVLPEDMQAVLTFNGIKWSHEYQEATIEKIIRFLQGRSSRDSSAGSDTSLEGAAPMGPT
# [16] = biological target: Mitogen-activated protein kinase 7 (Homo sapiens) (UniProt Q13164); experiment: ERK5 transactivation activators in reporter cells, primary screen, cell-based, HTS (AID 1508626;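 active = luciferase signal above three times the same-plate solvent-only control wells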;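 also: luciferase driven by Gal4-ERK5 fusion binding five Gal4 sites before minimal TATA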); details: HeLa Gal4-ERK5 transactivation, 18 h, at 5 µM, stronger effect = higher value
# Chain of Mitogen-activated protein kinase 7 (Homo sapiens) (Q13164 whole entry, looked up, the tested form may be a part): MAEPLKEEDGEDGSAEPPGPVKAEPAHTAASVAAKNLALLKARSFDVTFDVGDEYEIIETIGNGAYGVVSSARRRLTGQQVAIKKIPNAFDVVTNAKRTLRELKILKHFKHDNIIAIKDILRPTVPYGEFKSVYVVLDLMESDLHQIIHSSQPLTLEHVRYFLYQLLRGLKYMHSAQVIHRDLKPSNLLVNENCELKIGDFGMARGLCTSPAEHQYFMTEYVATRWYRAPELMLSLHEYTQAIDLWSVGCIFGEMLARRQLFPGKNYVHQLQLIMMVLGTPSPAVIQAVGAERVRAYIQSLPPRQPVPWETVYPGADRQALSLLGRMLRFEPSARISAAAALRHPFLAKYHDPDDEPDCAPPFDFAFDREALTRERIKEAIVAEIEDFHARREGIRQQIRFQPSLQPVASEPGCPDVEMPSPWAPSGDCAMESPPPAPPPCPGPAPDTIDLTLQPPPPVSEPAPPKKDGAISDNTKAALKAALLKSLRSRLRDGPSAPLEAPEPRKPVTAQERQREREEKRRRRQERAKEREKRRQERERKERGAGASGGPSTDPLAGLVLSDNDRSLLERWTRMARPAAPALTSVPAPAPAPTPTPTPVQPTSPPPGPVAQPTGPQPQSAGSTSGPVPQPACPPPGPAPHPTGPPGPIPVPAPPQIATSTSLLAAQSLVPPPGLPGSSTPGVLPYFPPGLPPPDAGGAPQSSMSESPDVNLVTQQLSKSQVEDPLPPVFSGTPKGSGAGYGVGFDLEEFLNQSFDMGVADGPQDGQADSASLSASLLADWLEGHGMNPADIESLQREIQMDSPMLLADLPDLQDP
# F380Y = experiment: modulators of BK channel variants, profiling panel, selectivity assay, cell-based, U2OS BacMam, thallium flux, beta subunits (AID 1259406); details: at 30 µM;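 also: initial slope of Thallos dye fluorescence rise after thallium is added; log ratio against the mean of 0.3% DMSO vehicle wells on the same plate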
# F380Y/beta2Delta = experiment: as above; details: at 30 µM
# [17] = biological target: Calcium-activated potassium channel subunit alpha-1 (Homo sapiens) + Leucine-rich repeat-containing protein 26 (Homo sapiens) (UniProt Q12791+Q2I0M4); experiment: as above; details: F380Y/Slo1WT/gamma1, at 30 µM
# Chain of Calcium-activated potassium channel subunit alpha-1 (Homo sapiens) + Leucine-rich repeat-containing protein 26 (Homo sapiens) (Q2I0M4 whole entry, looked up, one chain of several): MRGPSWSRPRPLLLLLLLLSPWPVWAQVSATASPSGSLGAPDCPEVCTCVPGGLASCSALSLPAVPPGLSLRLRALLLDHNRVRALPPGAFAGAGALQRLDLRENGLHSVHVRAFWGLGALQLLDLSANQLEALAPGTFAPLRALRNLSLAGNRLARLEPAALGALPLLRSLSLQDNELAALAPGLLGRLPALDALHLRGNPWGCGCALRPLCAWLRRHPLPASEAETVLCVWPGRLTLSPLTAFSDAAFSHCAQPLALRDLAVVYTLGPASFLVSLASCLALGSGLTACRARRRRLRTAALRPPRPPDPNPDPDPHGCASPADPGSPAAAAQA
# [18] = sensitizers of A549 cells to miR-34 induction, primary screen, imaging, A549 dox-inducible miR-34, nuclei and caspase counts (AID 1347080;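 active = compounds whose cell count with miR-34 switched on is under 0.7 times the count with it off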); details: A549 miR-34 inducible, Hoechst nuclei count, 48 h
# [19] = measured here: epithelial PC-3E GFP cell survival
# [20] = measured here: mesenchymal TEM4-18 mCherry cell survival
# [21] = MELAS cybrid survival, CellTiter-Glo 48 h, stronger effect = higher value
# [22] = Rieske KO mouse fibroblast survival, CellTiter-Glo 72 h
# [23] = stronger effect = lower value, cell number ratio, induced over uninduced
# [24] = measured here: relative caspase fold change +Dox/-Dox
# [25] = measured here: total cells with miR-34 induction, stronger effect = lower value
# [26] = measured here: total cells without miR-34 induction
compound,measurement,setting,value
c1ccc2c(CC3=NCCN3)cccc2c1,inhibition,[1],-3.18% (inactive)
same,inhibition,[2],-2.76% (inactive)
same,fluorescence ratio,[3],1.02 (inactive)
same,nuclear beta-catenin stimulation,[4]; at 10 µM,0.4% (inactive)
same,nuclear beta-catenin stimulation,"[4]; stimulation, at 2 µM",1.1%
same,insulin secretion stimulation,[5],-1.7% (inactive)
same,viability decrease,[6],-2.25% (inactive)
same,tube area decrease,[7],20.2% (inactive)
same,GLP1 secretion stimulation,[8],2.8% (inactive)
same,inhibition of viability,[9],-0.7% (inactive)
same,viability decrease (inhibition),[10],19.7% (inactive)
same,viability decrease (inhibition),[11],8% (inactive)
same,inhibition,[12],-9.35% (inactive)
same,red/green cell ratio (normalised),[13],0.84 (inactive)
same,normalised cell number,[13]; [19],1.03
same,normalised cell number,[13]; [20],0.86
same,z-score,[14]; [21],-0.272 (inactive) and 0.214 (inactive) and 0.142 (inactive)
same,z-score,[14]; [22],-0.0845 and -0.183 and -0.115
same,remaining NAD,[15],10 nM (inactive)
same,luciferase signal,[16],44 AU (inactive)
same,log fold change Tl+ flux,F380Y,-0.0182 (inactive)
same,log fold change Tl+ flux,F380Y/beta2Delta,-0.014 (inactive)
same,log fold change Tl+ flux,[17],0.0291 (inactive)
CCOc1ccc2ccccc2c1C(=O)N[C@@H]1C(=O)N2[C@@H]1SC(C)(C)[C@@H]2C(=O)O,inhibition,[1],-10.4% (inactive)
same,inhibition,[2],-6.58% (inactive)
same,fluorescence ratio,[3],0.98 (inactive)
same,nuclear beta-catenin stimulation,[4]; at 10 µM,-0.5% (inactive)
same,nuclear beta-catenin stimulation,"[4]; stimulation, at 2 µM",0.1%
same,insulin secretion stimulation,[5],0.3% (inactive)
same,viability decrease,[6],-12.1% (inactive)
same,tube area decrease,[7],-14.5% (inactive)
same,GLP1 secretion stimulation,[8],-2.2% (inactive)
same,inhibition of viability,[9],-10.6% (inactive)
same,viability decrease (inhibition),[10],39.8% (inactive)
same,viability decrease (inhibition),[11],-29.8% (inactive)
same,inhibition,[12],-5.14% (inactive)
same,fold change,[18]; [23],1.06 (inactive) and 0.86 (inactive)
same,fold change,[18]; [24],0.823 and 1.09
same,cell count,[18]; [25],9950 and 9060
same,cell count,[18]; [26],9360 and 10500
same,z-score,[14]; [21],0.661 (inactive)
same,z-score,[14]; [22],-0.47
same,remaining NAD,[15],10 nM (inactive)
same,luciferase signal,[16],76 AU (inactive)
same,log fold change Tl+ flux,F380Y,-0.0205 (inactive)
same,log fold change Tl+ flux,F380Y/beta2Delta,-0.0424 (inactive)
same,log fold change Tl+ flux,[17],0.0363 (inactive)
CCS(=O)(=O)CCn1c([N+](=O)[O-])cnc1C,inhibition,[1],-0.22% (inactive)
same,inhibition,[2],1.18% (inactive)
same,fluorescence ratio,[3],0.92 (inactive)
same,nuclear beta-catenin stimulation,[4]; at 10 µM,0.7% (inactive)
same,nuclear beta-catenin stimulation,"[4]; stimulation, at 2 µM",0.6%
same,insulin secretion stimulation,[5],-2% (inactive)
same,viability decrease,[6],-16.5% (inactive)
same,tube area decrease,[7],-0.1% (inactive)
same,GLP1 secretion stimulation,[8],2.3% (inactive)
same,inhibition of viability,[9],6.2% (inactive)
same,viability decrease (inhibition),[10],-14.6% (inactive)
same,viability decrease (inhibition),[11],-1.25% (inactive)
same,inhibition,[12],-3.03% (inactive)
same,red/green cell ratio (normalised),[13],0.88 (inactive)
same,normalised cell number,[13]; [19],1.27
same,normalised cell number,[13]; [20],1.12
same,z-score,[14]; [21],-0.299 (inactive) and 0.791 (inactive) and -0.0778 (inactive)
same,z-score,[14]; [22],-0.288 and 0.13 and -0.654
same,remaining NAD,[15],10 nM (inactive)
same,luciferase signal,[16],36 AU (inactive)
same,log fold change Tl+ flux,F380Y,0.0247 (inactive)
same,log fold change Tl+ flux,F380Y/beta2Delta,-0.0231 (inactive)
same,log fold change Tl+ flux,[17],-0.0103 (inactive)
CN[C@@H]1[C@H](O)[C@H](NC)[C@H]2O[C@@]3(O)C(=O)C[C@@H](C)O[C@H]3O[C@@H]2[C@H]1O,inhibition,[1],-5% (inactive)
same,inhibition,[2],-4.29% (inactive)
same,fluorescence ratio,[3],1.01 (inactive)
same,nuclear beta-catenin stimulation,[4]; at 10 µM,0.2% (inactive)
same,nuclear beta-catenin stimulation,"[4]; stimulation, at 2 µM",3.5%
same,insulin secretion stimulation,[5],-0.2% (inactive)
same,viability decrease,[6],12.5% (inactive)
same,tube area decrease,[7],-8.4% (inactive)
same,GLP1 secretion stimulation,[8],23.7% (active)
same,inhibition of viability,[9],6.2% (inactive)
same,viability decrease (inhibition),[10],12.1% (inactive)
same,viability decrease (inhibition),[11],3.7% (inactive)
same,inhibition,[12],-6.86% (inactive)
same,red/green cell ratio (normalised),[13],1.39 (inactive)
same,normalised cell number,[13]; [19],0.94
same,normalised cell number,[13]; [20],1.31
same,z-score,[14]; [21],0.0203 (inactive) and 0.894 (inactive)
same,z-score,[14]; [22],0.169 and 0.769
same,remaining NAD,[15],10 nM (inactive)
same,luciferase signal,[16],44 AU (inactive)
same,log fold change Tl+ flux,F380Y,-0.0285 (inactive)
same,log fold change Tl+ flux,F380Y/beta2Delta,-0.0192 (inactive)
same,log fold change Tl+ flux,[17],0.021 (inactive)
Nc1nc2ncc(CNc3ccc(C(=O)N[C@@H](CCC(=O)O)C(=O)O)cc3)nc2c(=O)[nH]1,inhibition,[1],-2.27% (inactive)
same,inhibition,[2],11% (inactive)
same,fluorescence ratio,[3],0.92 (inactive)
same,nuclear beta-catenin stimulation,[4]; at 10 µM,0.8% (inactive)
same,nuclear beta-catenin stimulation,"[4]; stimulation, at 2 µM",0.5%
same,insulin secretion stimulation,[5],2.4% (inactive)
same,viability decrease,[6],-64.4% (inactive)
same,tube area decrease,[7],16.7% (inactive)
same,GLP1 secretion stimulation,[8],-1.5% (inactive)
same,inhibition of viability,[9],-2.33% (inactive)
same,viability decrease (inhibition),[10],6.4% (inactive)
same,viability decrease (inhibition),[11],-8.5% (inactive)
same,inhibition,[12],-0.853% (inactive)
same,fold change,[18]; [23],0.937 (inactive) and 0.906 (inactive) and 0.91 (inactive)
same,fold change,[18]; [24],1.68 and 0.997 and 3.41
same,cell count,[18]; [25],10800 and 8990 and 11200
same,cell count,[18]; [26],11600 and 9920 and 12300
same,z-score,[14]; [21],0.332 (inactive)
same,z-score,[14]; [22],-0.293
same,remaining NAD,[15],10 nM (inactive)
same,luciferase signal,[16],188 AU (inactive)
same,log fold change Tl+ flux,F380Y,-0.0861 (inactive)
same,log fold change Tl+ flux,F380Y/beta2Delta,-0.000783 (inactive)
same,log fold change Tl+ flux,[17],-0.00611 (inactive)
C[C@H]1C[C@@H]2[C@H]([C@@H](O)C[C@@]3(C)[C@H]2CC[C@]3(O)C(=O)CO)[C@@]2(C)C=CC(=O)C=C12,inhibition,[1],-1.36% (inactive)
same,inhibition,[2],1.81% (inactive)
same,fluorescence ratio,[3],1.04 (inactive)
same,nuclear beta-catenin stimulation,[4]; at 10 µM,-1.3% (inactive)
same,nuclear beta-catenin stimulation,"[4]; stimulation, at 2 µM",0%
same,insulin secretion stimulation,[5],2.2% (inactive)
same,viability decrease,[6],-8.4% (inactive)
same,tube area decrease,[7],-6.1% (inactive)
same,GLP1 secretion stimulation,[8],1% (inactive)
same,inhibition of viability,[9],2.5% (inactive)
same,viability decrease (inhibition),[10],3.7% (inactive)
same,viability decrease (inhibition),[11],-5% (inactive)
same,inhibition,[12],12.4% (inactive)
same,fold change,[18]; [23],0.959 (inactive) and 0.809 (inactive) and 0.808 (inactive)
same,fold change,[18]; [24],0.739 and 1.35 and 1.33
same,cell count,[18]; [25],7180 and 6410 and 5950
same,cell count,[18]; [26],7490 and 7930 and 7360
same,z-score,[14]; [21],0.0891 (inactive) and -0.0037 (inactive)
same,z-score,[14]; [22],-0.286 and 1.09
same,remaining NAD,[15],10 nM (inactive)
same,luciferase signal,[16],100 AU (inactive)
same,log fold change Tl+ flux,F380Y,0.00302 (inactive)
same,log fold change Tl+ flux,F380Y/beta2Delta,0.00102 (inactive)
same,log fold change Tl+ flux,[17],-0.0378 (inactive)

# Source: PubChem BioAssay
